NS1 function inh – inhibitors of influenza NS1 protein function; Potency, µM (highest dose often 46.1 µM), without a hit: at the top dose activity, positive = more growth; 270,000 compounds, 0.4% hits; AID 2326; calls by dose curve; note: potency is the fitted concentration of half-maximal effect; actives are rising curves; nearly all actives have a fitted effect of over 50% in size
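Compounds were scored for reversing the slow growth caused by influenza A NS1 in S. cerevisiae, measured by optical density at 600 nm. Assay medium contained 2% galactose at pH 6.0; NS1-free yeast of the same strain were the positive control.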
Sm TGR block – inhibitors of Schistosoma mansoni thioredoxin glutathione reductase; purified TGR, DTNB reduction, TNB absorbance 405 nm; Potency, µM (series often up to 114 µM), without a hit: top-dose activity change, negative = inhibition, most hits filed as inhibitors; 360,000 compounds, 3% hits; note: potency is the fitted concentration of half-maximal effect; % is set by controls: 0 for no effect and ±100 for the full control effect; nearly all actives have a fitted effect of over 60% in size
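First, TGR (20 nM dispensed) and NADPH were mixed with compound. Second, a 15 min room-temperature incubation followed. Third, further NADPH and then DTNB were added to start the reaction. Finally, TNB absorbance was monitored kinetically.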
Pf growth 96h – P. falciparum growth inhibition at 96 hours; P. falciparum luciferase reporter growth, 96 h; Potency, µM (highest dose often 28.7 µM), inactives show at the highest dose activity change, negative = inhibition, hits mostly inhibitors; 320,000 compounds, 6.9% hits; AID 504834; note: potency is the fitted concentration of half-maximal effect; % is set by controls: 0 for no effect and ±100 for the full control effect
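Two-generation exposure (96 h) targets delayed-death phenotype. Reporter parasites carrying integrated firefly luciferase, in red cells at 2% hematocrit and 0.05% parasitemia final, kept at 37 C, 5% CO2; luminescence loss indicates inhibition.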
Shiga inhibitor – inhibitors of Shiga toxin in Vero cells | Vero cells, Shiga toxin protein synthesis inhibition reporter | inhibition, % at 38.7 µM | 290,000 compounds, 9.2% hits; in the data active = inhibition mostly above about 28%, no sharp cut-off; inactive = mostly below about 43%; note: 0% is about no effect
Cycloheximide cs – affects cycloheximide protein synthesis inhibition readout, counter-screen | cell reporter, cycloheximide protein synthesis inhibition counterscreen | max response, % | 300,000 compounds, 12% hits; in the data active = max response mostly above about 13%, no sharp cut-off; inactive = mostly below about 14%; note: read at 38.3 µM for the half of the compounds with a filed dose; 0% is about no effect
Pf growth 48h – P. falciparum growth inhibition at 48 hours (one generation); P. falciparum luciferase growth in erythrocytes, 48 h; Potency, µM (doses to about 28.7 µM), without a hit: at the highest dose activity change, negative = inhibition, most hits filed as inhibitors; 310,000 compounds, 5.9% hits; note: potency is the fitted concentration of half-maximal effect; % is set by controls: 0 for no effect and ±100 for the full control effect
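Erythrocytes infected with P. falciparum carrying an integrated firefly luciferase reporter (2% hematocrit, 0.1% parasitemia final) were exposed to compounds in RPMI 1640 with 0.5% Albumax at 37 C, 5% CO2. Growth inhibition was scored as reduced luminescence.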
Active calls of the source: *; [ ] = another dose, or the depositor's remark. Rows were chosen to be rich in hits. Some 21% of all compounds tested hit in one or more screens of this group. Unless noted, calls come from the whole dose curve; as a rule, active = well fitted curve in the direction sought with a large enough effect; inconclusive = small, poorly fitted or top-dose-only effect, or another doubt; inactive = no such curve, though single readings can be large; an effect the other way counts as inactive or inconclusive.

`Cc1ccc(-n2c(C)c([N+](=O)[O-])c3ccc(O)c(CN(C)C)c32)cc1` gave NS1 function inh inconclusive, Sm TGR block -8.5%, Shiga inhibitor -16.4, Cycloheximide cs -2.8 and Pf growth 48h 13.1µM*.
`CCOc1cc(N2CCOCC2)c(OCC)cc1NC(=O)CSc1nccc(C)n1` gave Sm TGR block 1.4%, Pf growth 96h inconclusive, Shiga inhibitor 22.7, Cycloheximide cs 1.8 and Pf growth 48h inconclusive.
Screening Cc1nn(-c2ccccc2)c2c1C(c1ccc(Cl)cc1)N(c1ccccc1)C(=O)N2 (stereo unspecified) returned NS1 function inh 4.0%, Sm TGR block -8.6%, Pf growth 96h 13.1µM*, Shiga inhibitor -13.5, Cycloheximide cs -1.7 and Pf growth 48h 13.1µM*.
For COc1ccc(C(=O)NCC(=O)NCC(=O)OCc2ccc(Br)cc2)cc1 the results were NS1 function inh 0.5%, Sm TGR block 0.4%, Pf growth 96h 20.8%, Shiga inhibitor -11.7, Cycloheximide cs -3.8 and Pf growth 48h 17.8%.
Screening Nc1ccc(N2CCOCC2)c2nonc12 returned NS1 function inh 2.9%, Sm TGR block inconclusive, Pf growth 96h 11.7µM*, Shiga inhibitor -7.9, Cycloheximide cs -0.9 and Pf growth 48h 0.5%.
`COc1ccc([N+](=O)[O-])cc1NC(=O)c1ccccc1SC` gave Sm TGR block 15.9%, Pf growth 96h 27.8%, Shiga inhibitor 35.4, Cycloheximide cs -0.5 and Pf growth 48h 0.0%.
For Cc1cccc(-c2nc(CNC(=O)c3ccco3)cs2)c1 the results were NS1 function inh -22.8%, Sm TGR block -12.6%, Pf growth 96h inconclusive, Shiga inhibitor 106.2*, Cycloheximide cs 41.8* and Pf growth 48h 49.6%.
CCCn1nc(C(=O)NCC2COc3ccccc3O2)c2ccccc2c1=O (stereo unspecified) was read as Sm TGR block -0.5%, Pf growth 96h inconclusive and Pf growth 48h -21.1%.
For CC1(C)C[C@@H]2C[C@@](C)(CN2C(=O)c2ccccc2)C1 the results were NS1 function inh -8.1%, Sm TGR block 1.1%, Pf growth 96h 47.3%, Shiga inhibitor -5.6, Cycloheximide cs -2.7 and Pf growth 48h 0.5%.
FC(F)(F)c1ccccc1-n1c(-c2cnccn2)n[nH]c1=S was read as NS1 function inh -5.8%, Sm TGR block -4.3%, Pf growth 96h 0.0%, Shiga inhibitor 53.3*, Cycloheximide cs 41.2* and Pf growth 48h 108.0%.
`Cc1nn2c(N)c(-c3ccccc3)cnc2c1-c1ccc(Cl)cc1` gave NS1 function inh 1.2%, Sm TGR block -19.4%, Pf growth 96h -21.0%, Shiga inhibitor 111.6*, Cycloheximide cs 38.5* and Pf growth 48h -12.0%[0.00184 µM].
Screening O=C(COc1cccnc1[N+](=O)[O-])NCc1ccc(F)cc1 returned NS1 function inh -4.0%, Sm TGR block 22.3%, Pf growth 96h 32.7%, Shiga inhibitor -6.7, Cycloheximide cs -4.6 and Pf growth 48h 15.7%.
For CCC(=O)c1ccc(OCC(=O)Nc2cc(S(=O)(=O)N3CCCCC3)ccc2N2CCN(CC)CC2)cc1 the results were Sm TGR block -11.6%, Pf growth 96h 9.28µM* and Pf growth 48h inconclusive.
`CO/N=C(\c1nonc1N)N1CCN(c2ccc(Cl)cc2[N+](=O)[O-])CC1` gave NS1 function inh -40.0%, Sm TGR block 16.1%, Pf growth 96h inconclusive, Shiga inhibitor -5.8, Cycloheximide cs 1.7 and Pf growth 48h -7.3%.
Cc1cc(C(=O)N(Cc2nnc(-c3ccc(Cl)cc3)o2)C(C)C)c2ccccc2n1 was read as Sm TGR block -14.1%, Pf growth 96h 10.4µM* and Pf growth 48h 11.7µM*.
For Cc1cc(C)c(C(=O)CN2C(=O)NC3(CCCCC3)C2=O)cc1C the results were Sm TGR block -9.0%, Pf growth 96h 24.4%, Shiga inhibitor 34.3*, Cycloheximide cs 20.9* and Pf growth 48h 11.4%.
Cc1ccc(C)c(N2CCN(C(=O)Cn3cccc3)CC2)c1 was read as NS1 function inh -1.6%, Sm TGR block 39.8µM*, Pf growth 96h 16.1%, Shiga inhibitor -14.0, Cycloheximide cs -3.2 and Pf growth 48h -0.4%.
Cc1ccc(NC(=O)C2CC(Cl)=CCC2C(=O)O)c([N+](=O)[O-])c1 (stereo unspecified) was read as NS1 function inh 2.0%, Sm TGR block 6.9%, Pf growth 96h -22.3%, Shiga inhibitor 11.2, Cycloheximide cs -1.4 and Pf growth 48h 12.0%.
`c1ccc2oc(SCc3cn4ccsc4n3)nc2c1` gave NS1 function inh -39.3%, Sm TGR block -7.8%, Pf growth 96h inconclusive, Shiga inhibitor 119.2*, Cycloheximide cs 50.4* and Pf growth 48h 128.1%.
COc1ccc(S(=O)(=O)Nc2cccc(-c3ccc4nncn4n3)c2)c(OC)c1 was read as Sm TGR block -2.2%, Pf growth 96h inconclusive and Pf growth 48h inconclusive.
CCOC(=O)N1CCC(=NNc2nc3ccccc3s2)CC1 was read as NS1 function inh -1.0%, Sm TGR block 2.3%, Pf growth 96h inconclusive, Shiga inhibitor 76.6*, Cycloheximide cs 71.4* and Pf growth 48h 108.8%.
For COc1cccc(C(=O)Nc2ccc(C(=O)OCc3cc(=O)n4nc(C5CC5)sc4n3)cc2)c1 the results were Sm TGR block -3.9%.
Screening O=C(COC(=O)c1cccnc1)Nc1cccc(Cl)c1 returned NS1 function inh -4.2%, Sm TGR block -6.6%, Pf growth 96h 4.65µM*, Shiga inhibitor -7.2, Cycloheximide cs 2.2 and Pf growth 48h -15.7%.
For COc1ccc(-n2ncc(C(=O)N3CCN(c4ccc(F)cc4)CC3)c2C)cc1 the results were NS1 function inh -1.1%, Sm TGR block -5.7%, Pf growth 96h 2.1%, Shiga inhibitor -6.4, Cycloheximide cs -1.6 and Pf growth 48h -16.1%.
`COc1ccc(OC)c(C2c3[nH]c4ccccc4c3C[C@H]3C(=O)N(CCCOC(C)C)CC(=O)N23)c1` (stereo partly specified) gave NS1 function inh 9.7%, Sm TGR block -1.6%, Pf growth 96h 11.7µM*, Shiga inhibitor -10.2, Cycloheximide cs -3.0 and Pf growth 48h 7.38µM*.
`CC(C)Cc1n[nH]c(=O)c2c1nnn2Cc1ccccc1F` gave NS1 function inh 6.5%, Sm TGR block 0.6%, Pf growth 96h 24.9%, Shiga inhibitor 2.5, Cycloheximide cs 2.7 and Pf growth 48h inconclusive.
For Cc1cccc(C)c1NC(=O)CCCN1C(=O)C(c2ccccc2)Oc2cccnc21 (stereo unspecified) the results were NS1 function inh -5.1%, Sm TGR block 10.1%, Pf growth 96h 28.2%, Shiga inhibitor -0.9, Cycloheximide cs 13.8 and Pf growth 48h 14.1%.
Screening CCOC(=O)c1cc(-c2ccc3c(c2)OCCO3)n[nH]1 returned NS1 function inh -3.8%, Sm TGR block 3.7%, Pf growth 96h 53.1%, Shiga inhibitor 61.3*, Cycloheximide cs 47.8* and Pf growth 48h 122.9%.
For COc1ccc2[nH]c(C(=O)NCCc3ccccc3)cc2c1 the results were NS1 function inh -11.7%, Sm TGR block 10.5%, Pf growth 96h 44.3%, Shiga inhibitor 85.2*, Cycloheximide cs 32.1* and Pf growth 48h 109.4%.
Screening COc1ccccc1NC(=O)CCN1C(=O)C2CC=CCC2C1=O (stereo unspecified) returned NS1 function inh -6.6%, Sm TGR block -13.6%, Pf growth 96h inconclusive, Shiga inhibitor -7.5, Cycloheximide cs -2.3 and Pf growth 48h 29.6%.

From PubChem
